Experimental data from PubChem BioAssay AID1224921 (Broad Institute, 2016).
The whole screen tested about 1,400 compounds, of which about 350 (25%) were called active. Inconclusive results (about 2%) are left out. How the calls were made is not given here. The list is a sample of the results. Entries with a potency or affinity are not part of this list.

assay: C. difficile growth inhibition, confirmation, 4-point retest (AID 1224921); settings: Clostridioides difficile clinical isolate growth, OD600, 24 h, stronger effect = lower value; at 30 µM unless noted;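 further: plate controls were DMSO wells for no effect and levofloxacin 16 µg/mL wells for full effect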

Max activity, inactive:
C[C@H]1CN([C@@H](C)CO)C(=O)c2cccc(NC(=O)c3ccc(-c4nccs4)cc3)c2O[C@@H]1CN(C)C(=O)Nc1ccc(C(F)(F)F)cc1 20.3% [at 8 µM], COc1ccccc1CNC(=O)C[C@H]1C[C@@H]2c3cc(NC(=O)NC4CCCC4)ccc3O[C@@H]2[C@H](CO)O1 -8.77% [at 2.1 µM], C[C@@H]1CN([C@H](C)CO)C(=O)c2c(c3ccccc3n2C)-c2ccccc2CO[C@@H]1CN(C)Cc1ccncc1 24.2% [at 35 µM], CCC(CO)Oc1cc(NCc2ccccc2)c2ncn(C(C)C)c2c1 (stereo unspecified) -5.47% [at 8 µM], CCS(=O)(=O)Nc1ccc2c(c1)C(=O)N(C)C[C@H](OC)[C@H](C)CN(CC1CCCC1)[C@@H](C)CO2 11.3%, CC(C)=CCN(C(=O)C#Cc1ccccc1)[C@H](CO)c1ccccc1 14.2% [at 1.95 µM], C[C@H](CO)N1C[C@H](C)[C@H](CN(C)Cc2ccc(C(F)(F)F)cc2)OCCCC[C@H](C)Oc2ccc(NS(C)(=O)=O)cc2C1=O 5.77% [at 1.95 µM], CCCC#Cc1ccc2c(c1)O[C@@H](CN(C)Cc1ccncc1)[C@H](C)CN([C@@H](C)CO)S2(=O)=O -9.09% [at 1.95 µM], CO[C@@H]1CN(C)C(=O)c2ccc(NC(=O)c3nc4ccccc4s3)cc2OC[C@H](C)N(Cc2cccnc2)C[C@H]1C 25.4%, CCCC(O)C#Cc1cnc2c(c1)C(=O)N([C@H](C)CO)C[C@H](C)[C@H](CN(C)Cc1ccncc1)O2 (stereo partly specified) 12%, C[C@H](CO)N1C[C@H](C)[C@H](CN(C)C(=O)c2cccc(F)c2)Oc2ncc(C3=CCCCC3)cc2C1=O -6.68% [at 8 µM], C[C@@H]1CN([C@H](C)CO)C(=O)c2c(c3ccccc3n2C)-c2ccccc2CO[C@@H]1CN(C)S(=O)(=O)CC(F)(F)F 28.3%, Cc1ccccc1S(=O)(=O)NCC[C@@H]1CC[C@@H](NC(=O)Nc2cccc(Cl)c2)[C@@H](CO)O1 23.9%, C[C@H]1CN([C@@H](C)CO)C(=O)Cc2cc(NS(C)(=O)=O)ccc2O[C@@H]1CN(C)Cc1ccccc1 11.3%, COCC(=O)Nc1ccc2c(c1)OC[C@@H](C)N(Cc1cncnc1)C[C@H](C)[C@@H](OC)CN(C)C2=O -8.05% [at 1.95 µM], C[C@H](CO)N1C[C@H](C)[C@H](CN(C)S(=O)(=O)c2ccsc2)OCc2ccccc2-c2ccccc2C1=O -12.1% [at 0.5 µM], C[C@H](O)C#Cc1ccc2c(c1)O[C@H](CN(C)CC1CCCCC1)[C@H](C)CN([C@H](C)CO)S2(=O)=O 20.7%, C[C@H]1CN([C@@H](C)CO)C(=O)c2cc(NC(=O)Cc3ccccc3)ccc2O[C@@H]1CN(C)C(=O)Nc1ccccc1 -13.4% [at 0.5 µM], C[C@H](NC(=O)C[C@H]1C=C[C@@H](NC(=O)CN2CCOCC2)[C@H](CO)O1)c1ccccc1 -8.28% [at 8 µM], C/C=C/c1cnc2c(c1)C(=O)N([C@H](C)CO)C[C@@H](C)[C@@H](CN(C)Cc1ccc(F)cc1)O2 -15% [at 0.5 µM], COc1ccccc1S(=O)(=O)N[C@H]1C=C[C@@H](CC(=O)N2CCCCC2)O[C@@H]1CO -9.97% [at 8 µM], CO[C@@H]1CN(C)C(=O)c2ccc(NC(=O)c3ccccc3F)cc2OC[C@H](C)N(CC2CC2)C[C@@H]1C -12.3% [at 8 µM], CCCC#Cc1ccc2c(c1)O[C@H](CN(C)Cc1cccnc1)[C@@H](C)CN([C@@H](C)CO)S2(=O)=O 13.7% [at 8 µM], CCCNC(=O)N1C[C@H](C)[C@H](OC)CN(C)C(=O)c2cc(NC(C)=O)ccc2OC[C@H]1C 4.83% [at 8 µM], CC(=O)N(C)C[C@@H]1Oc2ncc(C#Cc3ccc(F)cc3)cc2C(=O)N([C@@H](C)CO)C[C@@H]1C 32.1%, C/C=C/c1ccc2c(c1)O[C@H](CN(C)C(=O)Cc1ccncc1)[C@@H](C)CN([C@H](C)CO)S2(=O)=O -10.9% [at 8 µM], CCCN1C[C@@H](C)[C@@H](OC)CN(C)C(=O)c2cc(NC(=O)c3cccc(OC)c3)ccc2OC[C@@H]1C -16.1% [at 1.95 µM], COc1ccccc1C#Cc1ccc2c(c1)O[C@H](CN(C)Cc1cccnc1)[C@H](C)CN([C@@H](C)CO)S2(=O)=O 25.3%, Cc1ccccc1-c1ccc2c(c1)O[C@@H](CN(C)Cc1ccncc1)[C@@H](C)CN([C@H](C)CO)S2(=O)=O 49.5%, CO[C@H]1CN(C)C(=O)c2ccc(NC(=O)C3CC3)cc2OC[C@H](C)N(Cc2cncnc2)C[C@H]1C -10.1% [at 1.95 µM], CO[C@H]1CN(C)C(=O)c2ccc(NC(=O)Nc3ccccc3)cc2OC[C@H](C)NC[C@H]1C -20.9% [at 8 µM], CO[C@@H]1CN(C)C(=O)c2ccc(NC(=O)Nc3ccccc3)cc2OC[C@H](C)NC[C@@H]1C -13.5% [at 8 µM], CO[C@@H]1CN(C)C(=O)c2ccc(NC(=O)Nc3ccccc3)cc2OC[C@H](C)NC[C@H]1C -11.5% [at 0.5 µM], CO[C@H]1CN(C)C(=O)c2ccc(NC(=O)Nc3ccccc3)cc2OC[C@@H](C)NC[C@H]1C -11.9%, CO[C@@H]1CN(C)C(=O)c2ccc(NC(=O)c3nc4ccccc4s3)cc2OC[C@H](C)N(Cc2ccncc2)C[C@@H]1C 26.2%, CO[C@@H]1CN(C)C(=O)c2ccc(NC(=O)c3nc4ccccc4s3)cc2OC[C@@H](C)N(Cc2ccncc2)C[C@@H]1C 23.4%, COc1ccccc1S(=O)(=O)N[C@H]1C=C[C@H](CC(=O)N2CCCCC2)O[C@@H]1CO -11.2% [at 1.95 µM], C[C@H](NC(=O)C[C@@H]1C[C@@H]2c3cc(NC(=O)NC4CCCCC4)ccc3O[C@@H]2[C@@H](CO)O1)c1ccccc1 6.02% [at 8 µM], CO[C@H]1CN(C)C(=O)c2cc(NC(=O)c3cc(C)on3)ccc2OC[C@H](C)N(C(C)=O)C[C@H]1C -7.95% [at 1.95 µM], O=C(C[C@@H]1C[C@@H]2c3cc(NC(=O)Nc4ccc(C(F)(F)F)cc4)ccc3O[C@@H]2[C@@H](CO)O1)NCC1CC1 20.8% [at 35 µM], CC(C)[C@@H](C)NC(=O)N(C)C[C@@H]1OCc2ccccc2-c2ccccc2C(=O)N([C@H](C)CO)C[C@H]1C 47.6% [at 35 µM], CO[C@H]1CN(C)C(=O)c2cc(NC(=O)C3CCC3)ccc2OC[C@H](C)N(Cc2ccc(F)cc2)C[C@H]1C 14.5%, COc1ccc(-c2ccc([C@H]3[C@H](C#N)N(C(=O)NC4CCCCC4)[C@H]3CO)cc2)cc1 32.4%, C[C@H](CO)N1C[C@H](C)[C@H](CN(C)Cc2ccc3c(c2)OCO3)OCCCC[C@H](C)Oc2ccc(NC(=O)Nc3ccc(C(F)(F)F)cc3)cc2C1=O 31.6% [at 0.5 µM], C[C@@H]1CN([C@H](C)CO)C(=O)c2cc(NC(=O)Nc3ccc(F)cc3)ccc2O[C@@H](C)CCCCO[C@H]1CN(C)Cc1ccc2c(c1)OCO2 -9.48%, C[C@@H]1CN([C@H](C)CO)C(=O)c2cc(NC(=O)Nc3ccc(C(F)(F)F)cc3)ccc2O[C@@H](C)CCCCO[C@@H]1CN(C)Cc1ccc2c(c1)OCO2 29.4% [at 1.95 µM], C[C@H](CO)N1C[C@H](C)[C@H](CN(C)Cc2ccc3c(c2)OCO3)OCCCC[C@H](C)Oc2ccc(NC(=O)Nc3ccc(F)cc3)cc2C1=O -7.04% [at 0.5 µM], C[C@@H]1CCCCO[C@H](CN(C)Cc2ccc3c(c2)OCO3)[C@@H](C)CN([C@H](C)CO)C(=O)c2cc(NC(=O)Nc3ccc(C(F)(F)F)cc3)ccc2O1 15.4% [at 1.95 µM], C[C@@H]1CCCCO[C@H](CN(C)Cc2ccc3c(c2)OCO3)[C@H](C)CN([C@@H](C)CO)C(=O)c2cc(NC(=O)Nc3ccc(F)cc3)ccc2O1 23.7%, CC(C)CC#Cc1ccc2c(c1)O[C@@H](CN(C)CC1CCOCC1)[C@H](C)CN([C@@H](C)CO)S2(=O)=O 17.9%, CO[C@@H]1CN(C)C(=O)c2ccc(NC(=O)c3nc4ccccc4s3)cc2OC[C@@H](C)N(Cc2cccnc2)C[C@H]1C 33.1%, CC(C)CC#Cc1ccc2c(c1)O[C@H](CN(C)Cc1ccccc1F)[C@H](C)CN([C@H](C)CO)S2(=O)=O 28.2%, COc1ccccc1S(=O)(=O)N(C)C[C@H]1OCc2ccccc2-c2c(n(C)c3ccccc23)C(=O)N([C@@H](C)CO)C[C@H]1C 11.5%, C[C@@H]1CN([C@H](C)CO)S(=O)(=O)c2ccc(-c3ccccc3)cc2O[C@H]1CN(C)Cc1cccnc1 46%, CN1CCN(C(=O)C[C@@H]2C[C@@H]3c4cc(NC(=O)Nc5ccc(C(F)(F)F)cc5)ccc4O[C@@H]3[C@H](CO)O2)CC1 30.1%, Cc1ccccc1-c1ccc2c(c1)O[C@@H](CN(C)Cc1ccncc1)[C@H](C)CN([C@@H](C)CO)S2(=O)=O 33.1%
